In PubChem BioAssay (EPA / NIEHS):
Calls of active or inactive are those of the source. The calls were made as follows: active = hit-call score of the fitted dose curve at least 0.9, where 1 is the maximum; inactive = score below 0.9.

assay: ATG_SREBP_CIS: Attagene CIS-FACTORIAL HepG2 Assay for human Sterol Regulatory Element Binding (SREBP) (AID 2282962); details: HepG2 Attagene cis-factorial SREBP reporter, mRNA; actives raise or lower the signal
Protocol: ATG_CIS is a cell-based, multiplexed-readout assay that uses HepG2, a human liver cell line, with measurements taken at 24 hours after chemical dosing in a 24-well plate.ATG_SREBP_CIS is one of 52 assay component(s) measured or calculated from the ATG_CIS assay. It is designed to make measurements of mRNA induction, a form of inducible reporter, as detected with fluorescence intensity signals by Reverse transcription polymerase chain reaction (RT-PCR) and Capillary electrophoresis technology.Data from the assay component ATG_SREBP_CIS was analyzed into 1 assay endpoint. This assay endpoint, ATG_SREBP_CIS, was analyzed with bidirectional fitting relative to DMSO as the negative control and baseline of activity. Using a type of inducible reporter, measures of mRNA for gain or loss-of-signal activity can be used to understand the reporter gene at the transcription factor-level as they relate to the gene SREBF1. Furthermore, this assay endpoint can be referred to as a primary readout, because this assay has produced multiple assay endpoints where this one serves a reporter gene function. To generalize the intended target to other relatable targets, this assay endpoint is annotated to the dna binding intended target family, where the subfamily is basic helix-loop-helix leucine zipper.
Human liver HepG2 cells are transiently transfected with multiple reporter transcription units (MRTUs) in 6-well plates using FuGene 6 reagent (Roche; 3 ml FuGene/1 mg DNA). The MRTU constructs are regulated by a cis-regulating element (promoter). […] A major difference between the CIS and TRANS system is that in CIS activities of endogenous TFs are measured, whereas the TRANS assay evaluates changes in activities of exogenous, chimeric NR-Gal4 proteins. […] At the end of 24 hour incubation, total RNA was isolated using TriZol reagent (Invitrogen). The isolated RNA is then reverse-transcribed using oligo(dT) primer and Mo-MLV reverse transcriptase (Invitrogen) with DNAse I (Ambion) treatment for 30 min. The one-tenth of the produced cDNA was amplified by PCR using Taq DNA polymerase (Invitrogen) and two reporter sequence-specific primers. The PCR products were fluorescently labeled by primer extension with 6-arboxyfluorescein (6-FAM) 5'-labeled reporter sequence-specific primer (2 min at 95 C, 20 s at 68 C and 10 min at 72 C) and these products were digested with 5U of HpaI (New England Biolabs) for 2h at 37 C. The fragments were purified using Qiaquick PCR columns (Qiagen), analyzed on an ABI 3130xL genetic analyzer (Applied Biosystems) with peak positions identified by using a set of X-rhodamine (ROX)-labeled MapMarker1000 molecular weight standards (BioVentures). The raw capillary electrophoresis data was processed using Attagraph software (Attagene).

Row | SMILES | outcome | AC50
1 | Nc1ccc(-c2ccc(N)c(N)c2)cc1N | inactive | 
2 | O=C1C(Cl)=C(Cl)C(=O)C(Cl)=C1Cl | inactive | 
3 | N#CCCCl | inactive | 
4 | COc1ncc(F)c2nc(S(=O)(=O)Nc3c(F)cccc3F)nn12 | inactive | 
5 | O=C(O)C(Br)Br | inactive | 
6 | C[C@]12CC[C@H](O)C[C@H]1CC[C@@H]1[C@@H]2C[C@@H](O)[C@]2(C)[C@@H](C3=CC(=O)OC3)CC[C@]12O |  | 1.74 µM (active)
7 | [CH3][Sn]([Cl])([Cl])[Cl] | inactive | 
8 | CN(C)N | inactive | 
9 | ClCC(Cl)Cl | inactive | 
10 | BrCBr | inactive | 
11 | O=[N+]([O-])O | inactive | 
12 | CC(C)CCCCCCCOP(=O)(Oc1ccccc1)Oc1ccccc1 |  | 27.2 µM (active)
13 | CC(C)(c1cc(Cl)c(O)c(Cl)c1)c1cc(Cl)c(O)c(Cl)c1 | inactive | 
14 | c1ccc2c(c1)CCCC2 | inactive | 
15 | CNC(=N[N+](=O)[O-])NCC1CCOC1 (stereo not given) | inactive | 
16 | NNc1ccccc1 | inactive | 
17 | CCC(C)c1cc([N+](=O)[O-])cc([N+](=O)[O-])c1OC(=O)C=C(C)C (stereo not given) | inactive | 
18 | CCC1CCC(=O)O1 (stereo not given) | inactive | 
19 | COc1ccc(CO)cc1 | inactive | 
20 | CCCCCCCCCCCC#N |  | 128 µM (active)

Row | SMILES | outcome | AC50
21 | C=CCO | inactive | 
22 | C=CC(=O)OCCCCOC(=O)C=C |  | 80.9 µM (active)
23 | CC1OC(C)OC(C)O1 (stereo not given) | inactive | 
24 | c1ccc(P(c2ccccc2)c2ccccc2)cc1 | inactive | 
25 | COC(=O)c1ccccc1S(=O)(=O)NC(=O)Nc1nc(C)cc(C)n1 | inactive | 
26 | Clc1ccc(-c2ccccc2)cc1 | inactive | 
27 | N#Cc1cc(I)c(O)c(I)c1 | inactive | 
28 | CCc1cccc(C)c1N(C(=O)CCl)[C@@H](C)COC | inactive | 
29 | O=C=Nc1ccccc1 | inactive | 
30 | Cc1cc(C)c(C2=C(OC(=O)CC(C)(C)C)C3(CCCC3)OC2=O)c(C)c1 |  | 166 µM (active)
31 | N#CCCCCC#N | inactive | 
32 | CCC(Br)(CC)C(=O)NC(N)=O | inactive | 
33 | C=CCc1ccc(OC(=O)Cc2ccccc2)c(OC)c1 | inactive | 
34 | Cc1ccccc1CCl | inactive | 
35 | C[N+](C)(C)CC(=O)[O-] | inactive | 
36 | CCCC=NO | inactive | 
37 | CCOC(=O)N(C)N=O | inactive | 
38 | CN1C(=O)CCS(=O)(=O)C1c1ccc(Cl)cc1 (stereo not given) | inactive | 
39 | O=C(O)COc1ccccc1 | inactive | 
40 | O=[N+]([O-])c1cc([N+](=O)[O-])c2ccccc2c1 | inactive | 
